# Sampled rows, rich in hits. Any-hit rate of the full collection: about 1.2%.
# Mtb UGM inh: Mtb UDP-galactopyranose mutase inhibition. purified UGM, fluorescence polarization probe displacement. inhibition, % at 10 µM. actives 0.06% (n = 320,000). AID 504406; in the data active = inhibition above about 10%, passing the limit was not always enough
# PriA SSB inh: blocks PriA binding to SSB C-terminal tail. actives 0.6% (n = 430,000). AlphaScreen SSBct-PriA binding, biotinylated peptide. inhibition, % at 33 µM. AID 1272365; in the data active = inhibition mostly above about 37%, no sharp cut-off; inactive = mostly below about 20%;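 note: plate controls were negative control peptide for no effect and reference peptide for full effect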
# FadD28 binding: inhibitors of Mycobacterium tuberculosis FadD28 bisubstrate binding. FadD28 bisubstrate probe binding, fluorescence polarization. inhibition, % at 12.5 µM. actives 0.22% (n = 360,000); in the data active = inhibition above about 8.5%, passing the limit was not always enough
# PrP 5UTR inh: inhibition of PrP 5' UTR reporter expression. cell-based PrP 5' UTR mRNA reporter, plate reader. inhibition, % (test concentration not listed). actives 0.35% (n = 340,000); in the data active = inhibition above about 52%; note: 0 = median of the neutral control wells
# PrPC TRFRET: reduces human prion protein on the cell surface; AID 720596; cell surface PrPC, TR-FRET read-out; actives 0.43% (n = 370,000); inhibition, % at 13.8 µM; in the data active = inhibition above about 24%; note: 0% = median of the test wells and 100% = reference compound wells
# Rv3671c inh: inhibits the M. tuberculosis serine protease Rv3671c. P9WHR9. inhibition, % at 5.96 µM. actives 0.048% (n = 320,000). AID 2606; in the data active = inhibition above about 38%;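 note: extracellular domain of Rv3671c used as enzyme; 0% = enzyme with DMSO and 100% = no enzyme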
# Target sequence (P9WHR9 whole entry, looked up, the tested form may be a part): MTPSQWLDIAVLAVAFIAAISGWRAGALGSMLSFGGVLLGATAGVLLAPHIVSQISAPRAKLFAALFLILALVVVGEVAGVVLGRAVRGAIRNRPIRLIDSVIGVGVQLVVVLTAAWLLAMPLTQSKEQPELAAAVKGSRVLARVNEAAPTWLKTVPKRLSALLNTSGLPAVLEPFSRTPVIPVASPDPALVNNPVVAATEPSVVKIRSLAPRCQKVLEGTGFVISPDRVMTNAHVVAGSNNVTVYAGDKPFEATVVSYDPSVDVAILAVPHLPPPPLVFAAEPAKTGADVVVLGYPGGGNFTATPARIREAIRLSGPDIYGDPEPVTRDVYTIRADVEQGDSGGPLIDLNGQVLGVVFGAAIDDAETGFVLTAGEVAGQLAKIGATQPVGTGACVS
# * = called active by the depositor; i = inactive; . = no result given.
SMILES,Mtb UGM inh,PriA SSB inh,FadD28 binding,PrP 5UTR inh,PrPC TRFRET,Rv3671c inh
CN1CCCc2cc(CCNC(=O)Cc3cccs3)ccc21,.,42,.,.,.,.
CNS(=O)(=O)c1ccc(NC(=O)c2cnn3c(C(F)F)cc(-c4ccccc4)nc23)cc1,-1,-7,-1,-7,1,1
CN1/C(=C\C(=S)NC(=O)c2ccccc2Cl)C(C)(C)c2ccccc21,0,17,-2,-24,6,-34
CCCN1CCCc2ccccc21,-1,39*,-1,-36,-1,14
Brc1ccc(OCc2nc(-c3ccccn3)n[nH]2)cc1,1,86*,-1,-31,-3,-3
COC(=O)c1c(NC(=O)c2ccccc2)sc2c1CC(C)(C)NC2(C)C,-1,-9,-1,-2,1,-6
O=S(=O)(N=C(Nc1nccs1)c1ccc(F)cc1)c1ccccc1,.,-2,.,.,.,.
Cc1cc(C)cc(NC(=O)Cc2csc(SCC(=O)c3ccc4c(c3)OCO4)n2)c1,.,2,.,.,.,.
COCCNC(=O)NCc1cncc(-c2ccsc2)c1,.,-10,.,.,.,.
COc1ccccc1N1CCN(C(C)(C)CN)CC1,.,-4,.,.,.,.
Nc1ncnc(NNC(=O)CNC(=O)c2ccc(S(=O)(=O)N3CCCCC3)cc2)c1[N+](=O)[O-],.,-4,.,.,.,.
CN(C)c1ccc(/C=C/C=C/c2sc3ccccc3[n+]2C)cc1,2,40*,-4,-28,-52,-29
O=C(O)CCCNc1cc(N2CCN(C(=O)c3ccco3)CC2)c2noc3c2c1C(=O)c1ccccc1-3,1,41*,18*,-3,-76,1
O=C(NCCC(O)c1cccc2ccccc12)c1cnccn1 (centres undefined),.,14,.,.,.,.
COc1cc2[nH]c(=O)n(CCCCC(=O)N3CCN(c4cc(C)ccc4C)CC3)c(=O)c2cc1OC,.,-3,.,.,.,.
O=[N+]([O-])c1cc([N+](=O)[O-])c2c(=Nc3ccccc3)n(-c3ccccc3)n(O)c2c1,0,63*,-11,-15,-19,12
O=C(NC1CCCCC1)c1cccc2c1C(=O)c1ccc(N3CCC(Cc4ccccc4)CC3)cc1S2(=O)=O,19*,8,-1,-7,-10,-23
O=C(NN=C(Cc1ncc[nH]1)c1ccccc1)c1ccncc1,.,48*,.,.,.,.
N#C/C(=C/C1=C(N2CCOCC2)C(=C/c2ccccc2)/CC1)C(=O)Nc1ccccc1F,.,17,9.9*,0,-2,.
Cn1cnc([N+](=O)[O-])c1NC(C)(C)C,-1,-19,-4,-29,-4,0
O=C(O)c1cc(Cl)ccn1,.,68*,.,.,.,.
CCCCCCCCCCCCCCCC[n+]1cccc(C(=O)N(CC)CC)c1,-3,2,14*,-12,11,-8
O=C(Cc1ccc(Cl)s1)Nc1nnc(-c2cc3ccccc3o2)o1,.,18,.,.,.,.
CCOc1ccc(CC(=O)N2CCN(c3nccn3-c3ccc(C)cc3)CC2)cc1,.,70,.,.,.,.
COc1ccc2c(COC(=O)c3cccc(S(=O)(=O)NCC(C)C)c3)cc(=O)oc2c1,-2,4,-5,-28,4,-19
SMILES,Mtb UGM inh,PriA SSB inh,FadD28 binding,PrP 5UTR inh,PrPC TRFRET,Rv3671c inh
COc1cc2cnc(-c3ccccc3)c(-c3cccc(C(F)(F)F)c3)c2cc1OC,0,45*,-4,-1,3,-14
NNc1ccc([N+](=O)[O-])c2[nH][nH]c(=O)c12,.,.,16*,.,-31,.
CCCCC(=O)NN=Cc1ccc(Sc2cccc3cccnc23)o1,.,100*,.,.,.,.
CCN1C=CC=C/C1=C(/C#N)c1nc(-c2ccccc2)cs1,.,108*,.,.,.,.
CCOc1ccc(C=Nc2cccc3ncccc23)cc1,-2,77*,-4,-14,-5,0
CCOC(=O)/C(=N/Nc1ccc(Br)cc1)N1CC(C)OC(C)C1 (centres undefined),.,i,-1,-16,32*,.
Cc1cccc(NS(=O)(=O)c2ccc(C)c(C(=O)NC3CCN(Cc4ccccc4)CC3)c2)c1,.,47*,-2,-4,3,.
CN1CCCC1CCNC1C2CC3CC(C2)CC1C3 (centres undefined),3,41*,-1,-23,-3,-9
CCOc1cccc2sc(N(CCN(C)C)C(=O)c3cc4ccccc4cc3OC)nc12,7,27,-8,-18,-9,0
O=C(Nc1ccc2c(c1)OCCO2)c1coc(NC(=O)c2cnccn2)n1,.,-6,.,.,.,.
CC(=O)N1CCC2(CC1)OCCN2S(=O)(=O)c1ccc(C)cc1,.,2,.,.,.,.
CSc1ccccc1OCc1cc(C(=O)N2CCc3[nH]cnc3C2c2ccccn2)no1 (centres undefined),2,52*,0,-17,2,2
COc1ccccc1NC(=O)CSc1nnc(-c2cccc(C)c2)n1Cc1ccco1,.,59*,.,.,.,.
Cc1ccc(S(=O)(=O)Nc2nc(CCC(=O)N3CCN(c4ccccc4F)CC3)cs2)cc1,.,-12,.,.,.,.
O=[N+]([O-])c1cc(S(=O)(=O)Nc2ccccc2)ccc1N1CCN(c2ccc(O)cc2)CC1,.,43*,1,-19,4,4
O=[N+]([O-])c1cc(Br)c(Nc2ccccc2)c([N+](=O)[O-])c1,7,-5,-3,-14,-40,6
O=C(CN1CC(c2nc(Cc3ccccc3)no2)C1)N1CCN(c2ccccc2)CC1,.,14,.,.,.,.
CCOc1ccc(C(=O)Nc2ccc(-c3nnc(CC)o3)cc2)cc1,.,-1,.,.,.,.
Cc1cccc(C(=O)NNC(=O)c2ccc(NS(=O)(=O)c3cccs3)cc2)c1C,1,-4,13*,-18,-3,-6
O=C(NCCn1ncccc1=O)c1ccc2ccccc2c1,.,-12,.,.,.,.
CCOC(=O)c1ccccc1NC(=O)COc1cccc2c(=O)n(CCOC)ccc12,.,-37,.,.,.,.
CN(C)C(=O)CSc1cccc2cccnc12,0,94*,0,-12,-8,-20
ON=Cc1ccc2ccccc2n1,.,-16,.,.,.,.
Cc1ccc(S(=O)(=O)NCCc2ccc3c(c2)CCCN3C)cc1Cl,.,38*,.,.,.,.
NNc1nc(-c2ccccn2)nc2c1CCC2,.,165*,.,.,.,.
SMILES,Mtb UGM inh,PriA SSB inh,FadD28 binding,PrP 5UTR inh,PrPC TRFRET,Rv3671c inh
CN(C)c1ccc(/C=C2\C(=O)NC(=O)N(CCc3ccc(F)cc3)C2=O)cc1,-1,-4,25*,-6,1,-31
O=C(NCc1nnc(SCc2cccc(C(F)(F)F)c2)n1-c1ccccc1)c1ccccc1F,.,4,.,.,.,.
N#Cc1nc(-c2ccccc2F)oc1N1CCCCC1,1,14,-1,-18,-2,8
O=C(NCCn1ccnc1-c1ncccn1)C1(c2ccccc2)CCOCC1,.,40*,.,.,.,.
O=C(NCCOc1ccccc1)c1ccccc1Cl,1,-3,-2,-12,4,-8
CCOC(=O)N1CCN(/C=C(\C#N)C(=O)NCc2ccc(OC)cc2)CC1,.,2,.,.,.,.
CCOC(=O)c1ccccc1NC(=O)Cn1cnc2c(nnn2-c2ccc(OC)c(OC)c2)c1=O,.,3,.,.,.,.
c1ccc(NC(c2ccccc2)c2ccncc2)cc1 (centres undefined),4,-7,0,4,-4,6
COc1ccccc1NC(=O)C1CCN(S(=O)(=O)c2cccs2)CC1,17*,-7,1,-27,11,4
CCOc1ccc(-n2ccnc2SCC(=O)N2CCCc3ccccc32)cc1,4,25,-1,-12,5,-2
COc1cccc2c1C(=O)c1c(O)c3c(c(O)c1C2=O)CC(O)(C(C)=O)CC3OC1CC(O)C(O)C(C)O1 (centres undefined),.,22,66*,7,-50,.
O=[N+]([O-])c1cc2c(cc1C=Nn1c(-c3ccccn3)n[nH]c1=S)OCO2,.,99*,.,.,.,.
CC[n+]1c(/C=C/C=C/c2ccc(N(C)C)cc2)sc2ccccc21,0,61*,-3,5,-78,-81
CC1=CC(=C2C(=O)c3ccccc3C2=O)C=C(C)N1C,-1,-5,1,-48,-29,1
O=C(Nc1nc(-c2ccccn2)cs1)c1ccncc1,.,157*,.,.,.,.
Nc1nc(N)nc(-c2ccccn2)n1,0,78*,-4,-17,-3,-10
